Assay results as given in PubChem BioAssay (Tox21).
Unmarked numbers belong to inactive results. Calls come from the whole dose curve.

Each compound was assayed against Muscarinic acetylcholine receptor M1 (Homo sapiens) (UniProt P11229) (assay: Cholinergic receptor muscarinic 1 (CHRM1) small molecule agonists, cell-based qHTS assay (AID 1963589; note: nearly all actives have a fitted effect of over 35% in size)). Conditions: CHRM1-CHO cells, agonist mode, calcium flux fluorescence; series mostly up to 76.8 µM; activation: at the top concentration.
Muscarinic acetylcholine receptor M1 (Homo sapiens), sequence (P11229 whole entry, looked up): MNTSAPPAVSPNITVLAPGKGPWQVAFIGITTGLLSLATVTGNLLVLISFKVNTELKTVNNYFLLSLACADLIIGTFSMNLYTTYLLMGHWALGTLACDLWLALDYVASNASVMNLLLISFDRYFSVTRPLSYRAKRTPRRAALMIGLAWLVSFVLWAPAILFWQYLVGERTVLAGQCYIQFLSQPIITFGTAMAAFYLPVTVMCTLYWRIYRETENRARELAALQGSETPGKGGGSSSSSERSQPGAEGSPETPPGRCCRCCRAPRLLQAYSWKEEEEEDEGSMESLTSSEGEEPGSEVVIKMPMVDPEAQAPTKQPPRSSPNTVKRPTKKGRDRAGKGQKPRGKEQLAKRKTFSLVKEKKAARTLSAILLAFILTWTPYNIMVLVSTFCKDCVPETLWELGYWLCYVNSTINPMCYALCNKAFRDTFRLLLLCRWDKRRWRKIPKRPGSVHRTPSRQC
Description: National Center for Advancing Translational Sciences [NCATS]
Division of Preclinical Innovation [DPI]
U.S. Environmental Protection Agency [EPA]
National Institutes of Environmental Health Sciences [NIEHS]
National Toxicology Program [NTP]
U.S. Food and Drug Administration [FDA]
The CHRM1 is a muscarinic receptor. This receptor plays a crucial role in learning and memory processes and has long been identified as a promising therapeutic target for the improvement of cognitive decline in Alzheimer's disease (AD). The CHRM1-CHO cell line stably expressing human muscarinic acetylcholine receptor M1 (CHRM1) can be used for screening agonists and antagonists of interactions between CHRM1 and its ligands. The CHRM1-CHO Calcium Flux Assay is a homogeneous fluorescence-based assay for detecting the intracellular calcium level using FDSS kinetic plate reader system.
CHRM1-CHO cells were dispensed at 1000 cells/3uL/well in 1536-well black-clear bottom plates using a Multidrop Dispenser. After the assay plates were incubated at a 37 C/5% CO2 incubator for 18 h, 3 uL of Dye Loading Buffer was transferred to the assay plate by a Flying Reagent Dispenser. The assay plates were incubated at 37 C for 1h. For agonist mode, 23 nL of compounds dissolved in DMSO, positive controls or DMSO only was transferred to the assay plate by a pin tool. […] Each test compound was measured at 15 concentrations in three independent runs.
% is set by controls: 0 for no effect and ±100 for the full control effect.

Row | Compound | activation
1 | O=C(O)/C=C/c1ccc(O)c(O)c1 | 6.6%
2 | CCCOc1ccc(S(=O)(=O)N2CCN(CC)CC2)cc1-c1nc2c(CC)n(Cc3ccccn3)nc2c(=O)[nH]1 | -0.68%
3 | Cc1ccc(O)c2ncccc12 | 2.49% [at 35.3 µM]
4 | CCC[Si](OC)(OC)OC | 0.341%
5 | O[Si](c1ccccc1)(c1ccccc1)c1ccccc1 | -1.39%
6 | CC(C(O)c1ccccc1)N(C)CCOC(c1ccccc1)c1ccccc1 (stereo not given) | 8.77% [at 35.3 µM]
7 | C=C(C)c1cccc(C(=C)C)c1 | -0.364%
8 | CC(C)N1C(=O)c2ccccc2C1=O | -0.929%
9 | CCCCCCCC/C=C\CCCCCCCC(=O)N(CCO)CCO | -0.505%
10 | CCOc1ccc(C(=O)OCCN(CC)CC)cc1 | 12.5% [at 35.3 µM]
11 | COC(=O)C1=C(C)NC(C)=C(C(=O)OC(C)C)C1c1cccc2nonc12 (stereo not given) | -0.515% [at 35.3 µM]
12 | Brc1c2ccccc2c(Br)c2ccccc12 | -0.0159% [at 6.97 µM]
13 | O=C1CCCCCCCCCCCC(=O)OCCO1 | -0.849%
14 | O=C(Cl)c1ccc(Cl)cc1Cl | 0.0592%
15 | CC(C)=CC(C)(C)C | 0.105%
16 | Cc1c(N)c(=O)n(-c2ccccc2)n1C | -0.223% [at 35.3 µM]
17 | Clc1ccc(C(Cn2ccnc2)OCc2ccc(Sc3ccccc3)cc2)c(Cl)c1 (stereo not given) | 2.38% [at 35.3 µM]
18 | CCc1ncc(C)[nH]1 | -0.177%
19 | C[C@@H]1C[C@H]2[C@@H]3C[C@H](F)C4=CC(=O)C=C[C@]4(C)[C@@]3(F)[C@@H](O)C[C@]2(C)[C@@]1(O)C(=O)CO | 0.678% [at 35.3 µM]
20 | FC(F)(Cl)C(F)(Cl)Cl | -1.02%

Row | Compound | activation
21 | Cc1ccccc1Br | -1.51%
22 | C1CCCCCCCCCCC1 | -0.458% [at 15.8 µM]
23 | CC(C)C(O)(c1ccc(OC(F)(F)F)cc1)c1cncnc1 (stereo not given) | -1.25%
24 | CCCCN1C(=O)c2ccccc2C1=O | -0.938%
25 | CC[N+](CC)(CC(=O)Nc1c(C)cccc1C)Cc1ccccc1 (tested in a mixture with another compound) | -0.428% [at 35.3 µM]
26 | O=C(O)Cc1ccc(Cl)cc1Cl | -0.591%
27 | CN(C)CCOC(=O)C(c1ccccc1)C1(O)CCCC1 (stereo not given) | -0.999% [at 35.3 µM]
28 | C=CCCCCCCCCCCCCCC | -0.058% [at 15.8 µM]
29 | BrCc1cccc(Oc2ccccc2)c1 | 0.0998%
30 | C=CCOc1ccccc1OCC(O)CNC(C)C (stereo not given) | -0.811% [at 35.3 µM]
31 | c1cc2ccc3ccc4ccc5cccc6c(c1)c2c3c4c56 | 0.275% [at 2.72 µM]
32 | CCOc1ccc2nc(S(N)(=O)=O)sc2c1 | -0.325% [at 35.3 µM]
33 | CCCCC(CC)COC(=O)CCCCC(=O)OCc1ccccc1 (stereo not given) | -0.652%
34 | C[C@@H]1CC[C@H]2C(C)(C)[C@H]3C[C@@]12CC[C@@]3(C)O | -0.908%
35 | CN1CCN(CCCN2c3ccccc3Sc3ccc(S(=O)(=O)N(C)C)cc32)CC1 | -0.61% [at 35.3 µM]
36 | CO[C@]12C[C@@H](COC(=O)c3cncc(Br)c3)CN(C)[C@@H]1Cc1cn(C)c3cccc2c13 | -0.238% [at 35.3 µM]
37 | C[C@@H](O[C@H]1OCCN(Cc2n[nH]c(=O)[nH]2)[C@H]1c1ccc(F)cc1)c1cc(C(F)(F)F)cc(C(F)(F)F)c1 | 11.1% [at 35.3 µM]
38 | CC(=O)N(CC(O)CO)c1c(I)c(C(=O)NCCO)c(I)c(C(=O)NCC(O)CO)c1I (stereo not given) | -0.494% [at 35.3 µM]
39 | CCCC(CCC)(C(=O)OCC)C(=O)OCC | 4.09% [at 35.3 µM]
40 | O=[N+]([O-])c1ccc(O/N=C/c2cc(Br)c(O)c(Br)c2)c([N+](=O)[O-])c1 | 4.19%
